Where “and” joins values, the source holds several entries; their conditions need not be identical. Equal entries are not always repeated. Records with an inconclusive call do not appear. Calls of active or inactive are those of the source. Calls follow the shape of the dose curve; as a rule, active = well fitted curve in the direction sought with a large enough effect in the repeat runs; inconclusive = weak or mixed curves; inactive = no such curve, though single readings can be large; an effect the other way counts as inactive or inconclusive.
What was measured:
[1] = qHTS RealTime-Glo MT Cell Viability Assay in HEK293 cells - 16 hour (AID 1224872); conditions: RealTime-Glo luminescence; series mostly up to 76.8 µM; also: top concentration of the series differs between compounds; nearly all actives have a fitted effect of over 50% in size
Summary of the method: (§1)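 Assay medium contained NanoLuc luciferase plus cell-permeant prosubstrate, added with HEK293 cells at 600 cells/well. After 5 h at 37 C/5% CO2 compounds were added; plates stayed at 37 C for 40 h with serial luminescence reads.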

[2] = qHTS RealTime-Glo MT Cell Viability Assay in HepG2 cells - 8 hour (AID 1224873); conditions: RealTime-Glo luminescence; series mostly up to 76.8 µM; also: nearly all actives have a fitted effect of over 55% in size
Summary of the method: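 Real-time viability: cells seeded at 600 per well together with NanoLuc and cell-permeant prosubstrate, compounds added after 5 h incubation. Luminescence tracked at 0, 8, 16, 24, 32 and 40 h of exposure.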

[3] = qHTS RealTime-Glo MT Cell Viability Assay in HEK293 cells - 40 hour (AID 1224874); conditions: RealTime-Glo luminescence; max response: hits give low values; also: nearly all actives have a fitted effect of over 50% in size
Summary of the method: (§2)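 Luminescence readout at each listed time point; HEK293, 600 cells/well, RealTime-Glo MT reagent added with cells; compounds pinned (23 nL in DMSO) after 5 h at 37 C; continuous culture at 37 C.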

[4] = A CellTox Green Cytotoxicity Assay to monitor cytotoxicity in HepG2 cells - 16 hour (AID 1224876); conditions: CellTox Green fluorescence; series mostly up to 76.8 µM; also: nearly all actives have a fitted effect of over 45% in size
Summary of the method: (§3)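 HepG2, 600 cells/well premixed w/ CellTox Green; 5 h settle, 37 C/5% CO2; pintool cpd add (DMSO); 37 C, 40 h; fluorescence read at 0, 8, 16, 24, 32, 40 h.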

[5] = qHTS RealTime-Glo MT Cell Viability Assay in HepG2 cells - 32 hour (AID 1224877); conditions: RealTime-Glo luminescence; series mostly up to 76.8 µM; also: nearly all actives have a fitted effect of over 55% in size
Summary of the method: (§4)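 qHTS, HepG2, 600 cells/well, RealTime-Glo (NanoLuc + prosubstrate) added with cells; 5 h preincubation; DMSO compound addition; 37 C; luminescence at 0/8/16/24/32/40 h.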

[6] = A CellTox Green Cytotoxicity Assay to monitor cytotoxicity in HepG2 cells - 40 hour (AID 1224879); conditions: CellTox Green fluorescence; series mostly up to 76.8 µM; also: nearly all actives have a fitted effect of over 40% in size
Summary of the method: as §3

[7] = qHTS RealTime-Glo MT Cell Viability Assay in HEK293 cells - 0 hour (AID 1224880); conditions: RealTime-Glo luminescence; series mostly up to 76.8 µM; also: top concentration of the series differs between compounds; nearly all actives have a fitted effect of over 45% in size
Summary of the method: as §2

[8] = A CellTox Green Cytotoxicity Assay to monitor cytotoxicity in HEK293 cells - 32 hour (AID 1224881); conditions: CellTox Green fluorescence; series mostly up to 76.8 µM; also: nearly all actives have a fitted effect of over 40% in size
Summary of the method: (§5)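 Read-out: fluorescence of a cell-impermeant cyanine dye staining DNA of dead cells, proportional to cytotoxicity. HEK293, 600 cells/well with reagent, compound (23 nL DMSO) added after 5 h; reads at 0, 8, 16, 24, 32, 40 h.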

[9] = A CellTox Green Cytotoxicity Assay to monitor cytotoxicity in HepG2 cells - 0 hour (AID 1224882); conditions: CellTox Green fluorescence; series mostly up to 76.8 µM; also: nearly all actives have a fitted effect of over 35% in size
Summary of the method: as §3

[10] = A CellTox Green Cytotoxicity Assay to monitor cytotoxicity in HepG2 cells - 32 hour (AID 1224883); conditions: CellTox Green fluorescence; series mostly up to 76.8 µM; also: nearly all actives have a fitted effect of over 50% in size
Summary of the method: as §3

[11] = qHTS RealTime-Glo MT Cell Viability Assay in HepG2 cells - 16 hour (AID 1224885); conditions: RealTime-Glo luminescence; series mostly up to 76.8 µM; also: nearly all actives have a fitted effect of over 50% in size
Summary of the method: as §4

[12] = qHTS RealTime-Glo MT Cell Viability Assay in HEK293 cells - 24 hour (AID 1224886); conditions: RealTime-Glo luminescence; series mostly up to 76.8 µM
Summary of the method: as §1

[13] = qHTS RealTime-Glo MT Cell Viability Assay in HEK293 cells - 8 hour (AID 1224887); conditions: RealTime-Glo luminescence; series mostly up to 76.8 µM
Summary of the method: as §2

[14] = A CellTox Green Cytotoxicity Assay to monitor cytotoxicity in HEK293 cells - 16 hour (AID 1224888); conditions: CellTox Green fluorescence; series mostly up to 76.8 µM; also: nearly all actives have a fitted effect of over 35% in size
Summary of the method: as §5

[15] = qHTS RealTime-Glo MT Cell Viability Assay in HepG2 cells - 0 hour (AID 1224889); conditions: RealTime-Glo luminescence; series mostly up to 76.8 µM; also: nearly all actives have a fitted effect of over 50% in size
Summary of the method: as §4

[16] = A CellTox Green Cytotoxicity Assay to monitor cytotoxicity in HepG2 cells - 8 hour (AID 1224890); conditions: CellTox Green fluorescence; series mostly up to 76.8 µM; also: nearly all actives have a fitted effect of over 45% in size
Summary of the method: as §3

[17] = qHTS assay to identify small molecule antagonists of the estrogen receptor alpha (ER-alpha) signaling pathway using the BG1 cell line in the presence of 0.1 nM 17-beta-estradiol - cell viability counter screen (AID 1259241); conditions: VM7Luc4E2 (BG1) viability, CellTiter-Fluor protease, 22 h, 0.1 nM estradiol agonist added; series mostly up to 92.4 µM; also: nearly all actives have a fitted effect of over 40% in size
Summary of the method: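 VM7Luc4E2 cells (endogenous ER-alpha, 4×ERE-luciferase), hormone-starved 5 days in charcoal-stripped FBS, were treated with compounds plus 0.1 nM 17beta-estradiol for 22 hr at 37C; viability read in same wells as CellTiter-Fluor live-cell protease fluorescence.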

[18] = A CellTox Green Cytotoxicity Assay to monitor cytotoxicity in HepG2 cells - 24 hour (AID 1224878); conditions: CellTox Green fluorescence; series mostly up to 76.8 µM; also: nearly all actives have a fitted effect of over 45% in size
Summary of the method: as §3

[19] = A CellTox Green Cytotoxicity Assay to monitor cytotoxicity in HEK293 cells - 8 hour (AID 1224884); conditions: CellTox Green fluorescence; series mostly up to 76.8 µM; also: nearly all actives have a fitted effect of over 35% in size
Summary of the method: as §5

[20] = A CellTox Green Cytotoxicity Assay to monitor cytotoxicity in HEK293 cells - 24 hour (AID 1224875); conditions: CellTox Green fluorescence; series mostly up to 76.8 µM; also: nearly all actives have a fitted effect of over 45% in size
Summary of the method: as §5
% is scaled to controls: 0 for no effect and ±100 for the full control effect.

O=[N+]([O-])c1ccc(Cl)c(Cl)c1
inactive: outcome [1] | outcome [2] | max response [3] -5.48% and 3.8% | Potency [4] | outcome [5] | Potency [6] | outcome [7] | Potency [8] | Potency [9] | Potency [10] | outcome [11] | outcome [12] | outcome [13] | Potency [14] | outcome [15] | Potency [16] | outcome [17]

Cc1ccc(O)c(C)c1
inactive: outcome [1] | outcome [2] | max response [3] 4.17% and 0.581% | outcome [5] | Potency [8] | Potency [9] | Potency [10] | outcome [11] | outcome [12] | outcome [13] | Potency [14] | outcome [15] | Potency [16] | outcome [17]

CSc1nnc(C(C)(C)C)c(=O)n1N
inactive: outcome [1] | outcome [2] | max response [3] -23.1% and -14.9% | Potency [4] | outcome [5] | Potency [18] | Potency [8] | Potency [9] | Potency [10] | outcome [11] | outcome [12] | outcome [13] | Potency [14] | outcome [15] | Potency [16] | outcome [17]

Cc1cccc(C)c1N
inactive: outcome [1] | outcome [2] | max response [3] -0.963% and 19.7% | outcome [5] | Potency [6] | outcome [7] | Potency [8] | Potency [9] | Potency [10] | Potency [19] | outcome [11] | outcome [12] | outcome [13] | Potency [14] | outcome [15] | Potency [16] | outcome [17]

C=CC(=O)OCCCCCC(C)C
inactive: outcome [1] | outcome [2] | max response [3] -0.829% and 3.33% | outcome [5] | Potency [18] | Potency [6] | Potency [8] | Potency [9] | Potency [10] | Potency [19] | outcome [11] | outcome [12] | outcome [13] | outcome [15] | Potency [16] | outcome [17]

CCCOC(=O)c1ccccc1C(=O)OCCC
inactive: outcome [1] | outcome [2] | max response [3] 0.157% and 0.878% | outcome [5] | Potency [18] | Potency [6] | Potency [8] | Potency [9] | Potency [10] | outcome [11] | outcome [12] | outcome [13] | outcome [15] | Potency [16] | outcome [17]

Cc1ccccc1N
inactive: outcome [1] | outcome [2] | outcome [5] | Potency [18] | Potency [8] | Potency [9] | Potency [10] | outcome [11] | outcome [12] | outcome [13] | outcome [15] | Potency [16] | outcome [17]

N#CN=C(N)N
inactive: outcome [1] | outcome [2] | max response [3] 1.89% and 5.69% | outcome [5] | Potency [18] | Potency [6] | Potency [8] | Potency [9] | Potency [10] | Potency [19] | outcome [11] | outcome [12] | outcome [13] | outcome [15] | Potency [16] | outcome [17]

COS(=O)(=O)OC
inactive: outcome [1] | outcome [2] | max response [3] 1.63% and 22.3% | outcome [5] | Potency [6] | outcome [7] | Potency [8] | Potency [9] | Potency [10] | outcome [11] | outcome [12] | outcome [13] | Potency [14] | outcome [15] | Potency [16] | outcome [17]

O=C(O)CCCc1ccc(N(CCCl)CCCl)cc1
inactive: outcome [1] | outcome [2] | Potency [20] | outcome [5] | Potency [6] | outcome [7] | Potency [8] | Potency [9] | Potency [10] | Potency [19] | outcome [11] | outcome [12] | outcome [13] | outcome [15] | Potency [16] | outcome [17]
